In PubChem BioAssay AID1063 (University of Pittsburgh Molecular Library Screening Center, 2008) one finds inhibition data, which are given here for 61 molecules.

Several values for one entry are separate records, joined by “and”; a condition that tells them apart may be missing. Equal values may be shown once. The campaign covered roughly 200,000 compounds. About 18,000 (9%) were called active. This is one part of a sample in which actives are shown more often than they occur. Rule as the data show it: active = inhibition above about 50%; inactive = the rest. More than one record can exist for a structure, and the calls need not agree.

The test is described as follows: Leishmania major promastigote growth inhibition, primary screen (AID 1063).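 Also: promastigotes grown with compound for 44 hours at 28 °C.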 The settings on record: Leishmania major promastigotes, resazurin fluorescence viability; at 10 µM; stronger effect = higher value. In general terms: The colour change of resazurin is a common sign of viable cells or microbes.
For orientation: inhibition means the relative decrease from the control value, in per cent. As for `Cc1cc(C(=O)CSc2nc(N)cc(=O)[nH]2)c(C)n1-c1cccc(F)c1`, the inhibition is 23.6% (inactive). The result for `COc1ccc(N2CCN(C(=O)COc3ccc4c(C)cc(=O)oc4c3)CC2)cc1` reads 1.16% (inactive). As to `O=C(Nc1cccc(CCc2ccccn2)c1)c1ccc(Cl)cc1`, the inhibition was 2.49% (inactive). The result for `CCSc1sc(CC)cc1C=O` reads 5.02% (inactive); that for `CCOc1ccc(C(=O)NC2CCN(CC(=O)NCc3cccs3)CC2)cc1`, -4.61% (inactive); that for `Cc1ccc(-n2c(C)cc(/C=C(\C#N)C(=O)NCC3CCCO3)c2C)cc1` (stereo unspecified), -2.28% (inactive).

Take `O=C(COC(=O)Cn1cnc2ccccc2c1=O)NCc1ccccc1Cl`: the inhibition is 1.11% (inactive). Regarding `COC(=O)C1=C(C)N(C)C(C)=C(C(=O)OC)C1c1cccc(Br)c1`, the inhibition is 52.8% (active).

Turning to `Cc1ccc(S(=O)(=O)/N=C(/Nc2ccc3[nH]c(=O)[nH]c3c2)c2ccccc2)cc1`, the inhibition is -4.98% (inactive).

As for `COc1ccc(C(C(=O)NC2CCCCC2)N(C(=O)CCl)c2ccccc2Cl)cc1` (stereo unspecified), the inhibition was -1.95% (inactive). As to `CN(Cc1nc2ccccc2c(=O)[nH]1)Cc1cc(=O)oc2ccc3ccccc3c12`, the inhibition was 14.2% (inactive). The result for `N/C(=N\OC(=O)CCCC(=O)O)c1ncc(C(F)(F)F)cc1Cl` reads -0.94% (inactive); that for `CCN(CC)P(=O)(Nc1ccc(SC(F)F)cc1)c1ccc(N(C)C)cc1NC(=O)c1ccco1` (stereo unspecified), 85.2% (active); that for `CCCCNS(=O)(=O)c1ccc(S(=O)(=O)n2cnc3ccccc32)cc1`, -3.46% (inactive). The result for `O=[N+]([O-])c1ccccc1NCc1ccccc1Cl` reads 12.2% (inactive); that for `Cc1cc(-c2nnc(CCC(=O)NC(c3ccccc3)c3ccccc3)o2)no1`, 5.43% (inactive); that for `C=CCNc1scc(-c2ccccc2)[n+]1CC=C`, 9.84% (inactive).

Consider `O=C(CCC(=O)OCc1ccc(Cl)cc1)Nc1ccccc1`, for which the inhibition is -2.39% (inactive).

Consider `O=C(NNC(=S)NC(=O)c1cn(-c2ccccc2)nc1-c1ccccc1)c1ccncc1`, for which the inhibition was 54.9% (active). The result for `CCOC(=O)N1CCN(Cc2nc3ccc([N+](=O)[O-])cc3c(=O)n2-c2cccc(OC)c2)CC1` reads 8.07% (inactive). With `COc1cccc(-n2c(=S)[nH]c3c(oc4ccccc43)c2=O)c1`, the inhibition is -1.14% (inactive). Regarding `COc1ccc(CCNC(=O)CC2SC(=Nc3cc(C)cc(C)c3)NC2=O)cc1OC` (stereo unspecified), the inhibition is 1.72% (inactive).

On to `Cc1cc(/C=C2\SC(=Nc3ccc(N4CCOCC4)cc3)N(C)C2=O)c(C)n1-c1cccnc1`, for which the inhibition was 0.4% (inactive). The result for `CC(=O)N(CN1C(=O)C2C3C=CC(C3)C2C1=O)c1cccc(Cl)c1` (stereo unspecified) reads -6.29% (inactive); that for `Cc1ccsc1C(=O)N/N=C/c1ccc([N+](=O)[O-])cc1`, -8.42% (inactive). Next, `Cc1cc(C)n(-c2nnc(N3CCN(c4ccccc4)CC3)nn2)n1`: 10.3% (inactive). The result for `C=C1c2cc(CC)ccc2NC(=O)N1c1ccc(C)cc1` reads 12.2% (inactive). With `O=C(CCCN1C(=O)c2cccc3cccc(c23)C1=O)N1CCN(Cc2ccc3c(c2)OCO3)CC1`, the inhibition was 53.9% (active).

Consider `Cc1ccc(-n2c(SCC(=O)Nc3ncc(Cl)cc3Cl)nc3ccccc32)cc1`, for which the inhibition was 89.5% (active).

On to `COc1ccc(CCN(C)C(=O)C2CCCN(Cc3ccc(OC)c(OC)c3)C2)cc1OC` (stereo unspecified), for which the inhibition is -6.68% (inactive) and 55.5% (active). Next, `CCOc1ccc(CCN2C(=O)c3cccnc3C2=O)cc1OCC`: -10.8% (inactive).

As to `COC(=O)c1ccc(/C=N/N2C(C)CCCC2C)cc1` (stereo unspecified), the inhibition was 1.84% (inactive). `O=C(c1ccccc1Oc1ccccc1)N1CCN(c2ccc(F)cc2)CC1`: the inhibition is 10.2% (inactive). Regarding `CCn1c(=S)[nH]c2sc3c(c2c1=O)CCCCC3`, the inhibition is -4.76% (inactive). In the case of `CC(O)CN(Cc1ccc(Cl)cc1)CC(C)O` (stereo unspecified), the inhibition is -7.47% (inactive). The result for `CC(=O)c1c(O)cc2n(c1=O)-c1ccc(Cl)cc1C2(C)C` reads -6.77% (inactive); that for `COc1ccc(NC(C(=O)Nc2cccc(C(C)=O)c2)c2ccccc2)cc1` (stereo unspecified), 94.4% (active). The result for `Cc1ccc(NC(=O)CCN2CCc3ccccc3C2)cc1` reads 5.9% (inactive); that for `O=S(=O)(Nc1cc(S(=O)(=O)N2CCOCC2)ccc1N1CCCC1)c1cccs1`, -3.24% (inactive). The result for `COc1cc(C(=O)N[C@@H](C)C(=O)NCc2ccco2)cc(OC)c1OC` reads -6.03% (inactive); that for `COC(=O)c1cc(S(=O)(=O)NC2CCN(Cc3ccccc3)CC2)cn1C`, 79.3% (active); that for `CC(Oc1cccc(NC(=O)c2cccs2)c1)C(=O)c1ccccc1` (stereo unspecified), 16.5% (inactive).

Consider `CCOC(=O)c1ccc[n+](CC(=O)Nc2ccccc2OC(F)F)c1`, for which the inhibition was 1.13% (inactive). Consider `COc1ccc(C(=O)NC(=S)Nc2ccc(Cl)cn2)cc1OC`, for which the inhibition was -4.99% (inactive).

Regarding `Cc1ccccc1NC(=O)c1ccc(COc2ccc3c(C)cc(=O)oc3c2)cc1`, the inhibition was -4.07% (inactive). Turning to `COc1ccc(S(=O)(=O)N(C)C)cc1NC(=O)CSc1ncccn1`, the inhibition was 6.96% (inactive). Regarding `CN(C)CCCN(C(=O)COc1ccccc1)c1nc2c(Cl)cccc2s1`, the inhibition is 1.9% (inactive). Take `COCCn1c(C)cc(C(=O)CSc2ncnc3sc4c(c23)CCC4)c1C`: the inhibition was -5.34% (inactive). `S=C(Nc1cccc(Br)c1)N1CCn2cccc2C1c1cccnc1` (stereo unspecified): the inhibition is 91.2% (active).

Turning to `CNC(=O)c1[nH]cnc1C(=O)N[C@@H](CC(C)C)C(=O)OCc1ccccc1`, the inhibition is 0.78% (inactive). The result for `CCN(CC(=O)NCc1cccs1)C(=O)c1ccccc1F` reads 35% (inactive); that for `Cc1ccccc1-c1n[nH]c(=S)n1/N=C/c1ccc(-c2ccccc2Br)o1`, 23% (inactive); that for `CCOC(=O)C1CCN(CCC(=O)Nc2cccc(C)c2)CC1`, 92.7% (active).

For the molecule `Cc1cc(=O)oc2c1c(C)nn2-c1ccc(Cl)cc1`, the inhibition is -5.67% (inactive). Next, `O=c1cc(CN2CCN(S(=O)(=O)/C=C/c3ccccc3)CC2)c2ccc(O)cc2o1`: 67.8% (active); `COc1ccc(NC(=O)C(Br)C(C)C)cc1` (stereo unspecified): -2.81% (inactive); `Cc1nn(Cc2ccccc2)c(C)c1C(=O)NCCN1C(=O)S/C(=C\c2ccc(F)cc2)C1=O`: -6.47% (inactive).

As for `COc1ccccc1NC(=O)CSc1nc2sc(C)c(C)c2c(=O)n1Cc1ccco1`, the inhibition is 7.51% (inactive). The result for `O=[N+]([O-])c1cc(S(=O)(=O)N2CCCC2)ccc1NN=C1CCCC1` reads 72.8% (active); that for `COc1cccc(-n2nc(C(=O)N3CCN(Cc4ccccc4)CC3)c3ccccc3c2=O)c1`, -6.17% (inactive). Turning to `O=C(Nc1ccccc1)N(Cc1cccnc1)Cc1ccco1`, the inhibition was 4.43% (inactive).
